Five molecules from PubChem BioAssay (NCATS) can be followed below.

Test [1] is described as follows: Cell Viability - BJ (AID 421; calls by dose curve;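 further: potency means the concentration at half of the fitted maximal effect; cells exposed to compound for 40 hours at 37 °C before readout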). The conditions noted are these: BJ fibroblast viability, qHTS. The gist of the method:
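Normal human BJ foreskin fibroblasts, 1500/well in complete medium, treated 40 hr at 37 °C. Cellular ATP by CellTiter-Glo luminescence; normalized to DMSO and 100 uM tamoxifen, AC50 from Hill fit.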
On the technique in general: In qHTS, concentration-response curves come from the screen itself.

The nature of test [2]: Cell Viability - HepG2 (AID 433; calls by dose curve;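 further: potency means the concentration at half of the fitted maximal effect; potency for ATP loss meaning cytotoxicity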). To be noted: qHTS. The gist of the method: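 Cytotoxicity read as ATP loss (CellTiter-Glo luminescence) after 40 hr compound exposure of HepG2, 1500 cells/well, 37 °C. AC50 by Hill equation; 0% set by DMSO, 100% inhibition by 100 uM tamoxifen.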
Test [3] can be described thus: Cell Viability - MRC5 (AID 434; calls by dose curve;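 further: potency means the concentration at half of the fitted maximal effect; cells exposed to compound for 40 hours at 37 °C; potency reflects cytotoxicity seen as loss of intracellular ATP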). The conditions noted are these: MRC5 lung fibroblast viability, qHTS. The procedure, abridged:
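Decrease in intracellular ATP, quantified by luciferase light output, reflects compound toxicity toward MRC5 cells exposed for 40 hr in complete culture medium. Concentration-response curves, scaled between DMSO and 100 uM tamoxifen, gave AC50 values.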

Test [4] can be described thus: Cell Viability - HUV-EC-C (AID 542). Further: nearly all actives have a fitted effect of over 35% in size. Further: potency means the concentration at half of the fitted maximal effect. The procedure, abridged: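 Concentration-dependent ATP loss in HUV-EC-C cells is the measure. Exposure lasts 40 hr at 37 °C; luminescence follows CellTiter-Glo addition, and Hill fits give AC50.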
Test [5] can be described thus: Cellular Toxicity (caspase-3) Jurkat (AID 655).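 Further: cells exposed to compound for 16 h at 37 °C before reading.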 The conditions noted are these: Jurkat caspase-3 activation, luminescence; caspase-3 activation: at 92.2 µM (top of the series), DMSO = 0%, tamoxifen = 100%. The gist of the method:
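Luminescent Caspase-Glo 3/7 read-out (20 min, room temperature) after 16 h compound treatment at 37 C of 5000 Jurkat cells per well. AC50 derived by Hill-equation fitting, scaled between DMSO basal and 100 uM tamoxifen stimulation.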

A short description of test [6]: Cellular Toxicity (caspase-3) H-4-II-E (AID 663).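 Further: cells exposed to compound for 16 hr before readout.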 To be noted: Potency: caspase-3 activation. The procedure, abridged: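 Caspase 3/7 activation measured in H-4-II-E cells in complete culture medium after 16 hr treatment at 37 °C, using luciferase-coupled substrate readout; AC50 values come from Hill-equation fits of normalized concentration-response data.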
Test [7] is described as follows: Cellular Toxicity (caspase-3) NIH 3T3 (AID 666).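 Further: caspase signal read after 16 h compound exposure; 0% = DMSO basal and 100% = 100 µM tamoxifen stimulation.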 The procedure, abridged:
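Activity: caspase-3/7 induction, NIH 3T3 cells, 16 hr treatment at 37°C, luminescent Caspase-Glo detection; AC50 via Hill equation.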

Test [8] has as its target Cytochrome P450 3A4 (Homo sapiens) (UniProt P08684). Briefly: qHTS Assay for Inhibitors and Substrates of Cytochrome P450 3A4 (AID 884). Further: nearly all actives have a fitted effect of over 50% in size. Further: potency means the concentration at half of the fitted maximal effect. The gist of the method:
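Luminescent readout of luciferin produced by CYP3A4 (20 nM) dealkylation of Luciferin-PPXE, 25 uM (its KM). NADPH-driven reaction ran 60 min at RT after 10 min compound preincubation; data scaled to 57 uM ketoconazole as 100% inhibition.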

Test [9] can be described thus: MultiTox-Fluor Cytotoxicity Assay - LYMP1-001 - Dead Cells (AID 946).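 Further: 0% = DMSO and 100% = tetraoctylammonium bromide.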 The procedure, abridged:
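LYMP1-001 lymphoblastoid cells (2500/well) treated 16 h at 37 C. Dead-cell protease cleavage of bis-AAF-R110 read at Ex/Em 485/520. Normalized to DMSO and 15 uM tetraoctylammonium bromide; AC50 from Hill fits.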

Test [10] can be described thus: Cell Viability - LYMP1-002 - Assay at 16 hr (AID 948).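 Further: 0% = DMSO alone and full effect = 92 µM tetraoctylammonium bromide.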 The procedure, abridged: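 ATP luminescence (CellTiter-Glo) was measured after 16 hr compound exposure at 37 C of 2500 lymphoblastoid LYMP1-002 cells per well. Concentration-response curves were fitted with the Hill equation to give AC50.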
The nature of test [11]: MultiTox-Fluor Cytotoxicity Assay - LYMP1-002 - Live Cells (AID 955). Further: on the % scale 0 is the no-effect control and ±100 the full control effect. The gist of the method:
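In this qHTS viability format, lymphoblastoid cells (LYMP1-002, human) received compound for 16 hr at 37 C. Fluorogenic GF-AFC cleavage by viable cells was detected at 405/510 nm after 1 h at room temperature.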

The nature of test [12]: MultiTox-Fluor Cytotoxicity Assay - LYMP1-002 - Dead Cells (AID 960).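 Further: 0% = DMSO and 100% = tetraoctylammonium bromide; nearly all actives have a fitted effect of over 60% in size.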 The gist of the method:
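Concentration-dependent increases in membrane-leaked protease activity are quantified in LYMP1-002 cells after 16 hr treatment; values are normalized against DMSO and tetraoctylammonium bromide (15 uM) controls and AC50 derived by Hill modeling.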

Test [13] is described as follows: MultiTox-Fluor Cytotoxicity Assay - LYMP1-003 - Dead Cells (AID 961).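 Further: 0% = DMSO and 100% = tetraoctylammonium bromide; nearly all actives have a fitted effect of over 70% in size.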 The procedure, abridged: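 LYMP1-003 human lymphoblastoid cells (2500/well) exposed to compound 16 h at 37 C in complete medium; dead-cell protease read with bis-AAF-R110 fluorescence (Ex/Em 485/520) after 60 min at room temperature. Normalized to DMSO and 15 uM tetraoctylammonium bromide; AC50 from Hill fit.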

Test [14] in a line: MultiTox-Fluor Cytotoxicity Assay - LYMP1-003 - Live Cells (AID 962).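 Further: 0% = DMSO only and full loss = 92 µM tetraoctylammonium bromide; cytotoxic hits lower the live-cell protease signal.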 The procedure, abridged: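 Human lymphoblastoid line LYMP1-003 in complete culture medium, treated 16 hr with titrated compounds. Viable cells quantified via cell-permeant GF-AFC substrate fluorescence; AC50 derived by Hill fitting.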
Test [15] is described as follows: Cell Viability - LYMP2-018 (AID 985).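 Further: compound exposure lasted 24 hr at 37 °C; plate controls were DMSO only for no effect and tetraoctylammonium bromide at 92 µM for full effect; nearly all actives have a fitted effect of over 50% in size.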 The gist of the method: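 In this qHTS viability assay, cells are treated for 24 hr and cellular ATP is quantified by luciferase-based luminescence, with tetraoctylammonium bromide as positive control.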
Test [16] in a line: Cell Viability - LYMP1-002 - Assay at 24 hr (AID 993). Further: on the % scale 0 is the no-effect control and ±100 the full control effect. The gist of the method: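 Viability was judged from intracellular ATP using a luciferase read-out, following a 24-hour compound incubation at 37 C of lymphoblastoid cells seeded at 2500 per well. Concentration-response data were fitted to the Hill equation for AC50.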
Test [17] in a line: qHTS assay for small molecule disruptors of the mitochondrial membrane potential - 5 hr assay (AID 651755; calls by dose curve; further: nearly all actives have a fitted effect of over 40% in size; further: potency means the concentration at half of the fitted maximal effect). The gist of the method: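 Seed HepG2 overnight, add compound, incubate 5 hr at 37C and 5% CO2, stain 30 min with Mito-MPS, then measure monomer (490/535 nm) and aggregate (540/590 nm) fluorescence.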
Test [18] is described as follows: qHTS assay for cell viability of HEK293 cells (AID 743288). Further: on the % scale 0 is the no-effect control and ±100 the full control effect; nearly all actives have a fitted effect of over 50% in size. The conditions noted are these: ATP luminescence (CellTiter-Glo), 18 h; max response: stronger effect = lower value. The procedure, abridged: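 Readout is luciferase-coupled ATP content (CellTiter-Glo luminescence, 30 min room temperature) as a measure of metabolically competent cells. Parental HEK293 cells were plated 5 h or more before compound addition, then treated 18 h at 37 C.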

Test [19] is described as follows: qHTS assay for small molecule antagonists of retinoid X receptor alpha signaling (AID 588546; active means well fitted inhibition curve with a large enough effect in the signal ratio, with a control signal flat, not every such curve was filed as active; the % refers to the signal ratio;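 further: cells stimulated with 9-cis-retinoic acid as agonist; on the % scale 0 is the no-effect control and ±100 the full control effect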). To be noted: HEK293T RXRa-UAS-bla, beta-lactamase ratio, antagonist mode; measured here: W530 green channel, cytotoxicity proxy. The gist of the method:
(§1)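 Beta-lactamase reporter inhibition, read as CCF4 fluorescence ratio (ex 405, em 460/530 nm) after 2 h at RT. HEK293T UAS-bla cells, 2500/well, were stimulated with 9-cis-RA at 500 or 100 nM final alongside test compound for 18 h at 37 C.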

The target of test [20] is Retinoic acid receptor RXR-alpha (Homo sapiens) (UniProt P19793). The test is described as above. To be noted: HEK293T RXRa-UAS-bla, beta-lactamase ratio, antagonist mode. The gist of the method:
as §1

Where “and” joins values, the source holds several entries; their conditions need not be identical. Equal entries are not always repeated. Results filed as inconclusive are left out. Calls of active or inactive are those of the source. Unless noted, the call rests on the fitted dose curve; in most records, active means well fitted curve in the direction sought with a large enough effect; inconclusive means small, poorly fitted or top-dose-only effect, or another doubt; inactive means no such curve, though single readings can be large; an effect the other way counts as inactive or inconclusive. A value given as a limit tells only on which side of the number the result lay.

Cytochrome P450 3A4 (Homo sapiens), sequence (P08684 whole entry, looked up): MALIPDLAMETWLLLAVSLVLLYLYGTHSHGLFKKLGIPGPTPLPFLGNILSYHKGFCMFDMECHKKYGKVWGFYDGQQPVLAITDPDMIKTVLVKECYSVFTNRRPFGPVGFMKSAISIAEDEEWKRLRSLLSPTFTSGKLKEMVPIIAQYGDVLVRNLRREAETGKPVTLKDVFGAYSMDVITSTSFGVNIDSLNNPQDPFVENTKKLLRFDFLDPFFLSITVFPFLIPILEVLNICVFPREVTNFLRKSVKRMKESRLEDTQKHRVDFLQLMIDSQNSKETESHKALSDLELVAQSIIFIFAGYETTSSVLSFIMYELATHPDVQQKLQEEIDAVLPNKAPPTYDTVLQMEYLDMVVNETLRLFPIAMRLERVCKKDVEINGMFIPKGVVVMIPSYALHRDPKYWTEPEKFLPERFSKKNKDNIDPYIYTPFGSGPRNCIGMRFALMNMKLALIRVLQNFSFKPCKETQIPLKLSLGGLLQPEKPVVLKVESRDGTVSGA
Retinoic acid receptor RXR-alpha (Homo sapiens), sequence (P19793 whole entry, looked up): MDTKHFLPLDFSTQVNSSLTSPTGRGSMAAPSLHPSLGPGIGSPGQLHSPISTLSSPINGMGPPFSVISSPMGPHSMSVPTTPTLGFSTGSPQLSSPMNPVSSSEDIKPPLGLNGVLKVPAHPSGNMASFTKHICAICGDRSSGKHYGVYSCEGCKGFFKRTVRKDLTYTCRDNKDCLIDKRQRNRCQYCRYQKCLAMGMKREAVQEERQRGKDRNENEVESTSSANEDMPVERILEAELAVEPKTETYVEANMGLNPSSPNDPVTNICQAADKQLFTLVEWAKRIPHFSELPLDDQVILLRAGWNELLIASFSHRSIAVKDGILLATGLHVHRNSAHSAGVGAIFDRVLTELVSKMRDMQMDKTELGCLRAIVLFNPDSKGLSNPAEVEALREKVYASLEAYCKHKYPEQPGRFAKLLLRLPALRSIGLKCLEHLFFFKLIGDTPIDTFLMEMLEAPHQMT

For `c1ccncc1`, the Potency in test [1], in test [2] and in test [3] was > 92 µM (inactive) throughout. Besides, the Potency result in test [4], in [5], in test [6], in test [8], in [9] and in test [10] was “inactive” throughout. Moreover, the Potency result in test [12], in [13], in test [14], in test [15], in [16] and in test [17] was “inactive” throughout. Moreover, the molecule was classed as inactive in [7] and in test [11]. Also, the max response in test [18] was 1.01% (inactive).
Turning to `S=C(NC1CCCCC1)NC1CCCCC1`, in test [3], the Potency was > 92 µM (inactive). Moreover, the Potency result in test [4], in [5], in test [6], in test [9], in [10] and in [12] was “inactive” each time. Moreover, the Potency result in test [13], in test [14], in test [15], in [16] and in test [17] was “inactive” throughout. The molecule was called inactive in [7] and in [11]. In addition, the max response was -2.99% in test [19], -14.3% (inactive) in test [20] and -15.2% (inactive) in [18].
Take `C=CC1CO1` (stereo not given): the Potency in test [1], in test [2] and in test [3] was > 92 µM (inactive) each time. Besides, the Potency entry in test [4], in [5], in test [6], in test [8], in test [9] and in test [10] was “inactive” in each case. Besides, the Potency result in [12], in test [13], in [14], in [15], in test [16] and in test [17] was “inactive” in each case. Moreover, the outcome in test [7] and in test [11] was inactive. The max response in test [19] is -2.46%; in test [20] it was -9.54% (inactive); in test [18], -1.41% (inactive).
On to `Cc1c(C(=O)O)c(O)cc2c1C(=O)c1c(O)c([C@H]3O[C@H](CO)[C@@H](O)[C@H](O)[C@H]3O)c(O)c(O)c1C2=O`, for which the Potency in test [4] is 31.6 µM (active). Moreover, the Potency entry in [5], in [6], in [9], in [12], in [13] and in test [14] was “inactive” in each case. For the same molecule, in test [17], the Potency result was “inactive”. Besides, the call in test [7] and in test [11] was inactive. Also, the max response in [19] was -15.8%; in test [20] it was 21% (inactive).
Consider `Nc1ccc2c(c1)C(=O)c1ccccc1C2=O`, for which the Potency in test [1] is > 92 µM (inactive); in [3], > 92 µM (inactive); in test [4], 31.6 µM (active); in test [8], 2.51 µM (active); in test [17], 1.5 µM (active). In addition, the Potency result in test [5], in test [6], in [9], in test [10], in [12] and in test [13] was “inactive” each time. Moreover, the Potency entry in [14], in test [15] and in test [16] was “inactive” throughout. In addition, in test [11], the call was inactive. Besides, the max response is -11.8% and -6.92% in [19]; 7.8% (inactive) and -4.23% (inactive) in test [20]; -13.3% (inactive) and -4.81% (inactive) in test [18].
